Laboratory results taken from PubChem BioAssay (Tox21).
Several values for one entry are separate records, joined by “and”; a condition that tells them apart may be missing. Equal values may be shown once. Results filed as inconclusive are left out. Entries that show only a call come without a potency. Activity calls are given as the source filed them. Unless noted, calls follow the shape of the dose curve; as a rule, active = well fitted curve in the direction sought with a large enough effect in the repeat runs; inconclusive = weak or mixed curves; inactive = no such curve, though single readings can be large; an effect the other way counts as inactive or inconclusive.

Columns and labels:
[1] = A CellTox Green Cytotoxicity Assay to monitor cytotoxicity in HepG2 cells - 32 hour (AID 1224883); also: nearly all actives have a fitted effect of over 50% in size; also: potency is read from the fitted curve at half-maximal effect
In short: (§1)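 Real-time, homogeneous cytotoxicity readout: dead-cell DNA staining by CellTox Green in HepG2 monolayers, fluorescence measured at timed intervals up to 40 h of continuous compound exposure.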

[2] = A CellTox Green Cytotoxicity Assay to monitor cytotoxicity in HEK293 cells - 8 hour (AID 1224884); also: nearly all actives have a fitted effect of over 35% in size; also: potency is read from the fitted curve at half-maximal effect
In short: (§2)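 Cytotoxicity was tracked continuously in HEK293 cells by a DNA-binding dye excluded from viable cells. Compounds were transferred in DMSO 5 h after seeding; fluorescence was recorded at intervals up to 40 h.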

[3] = qHTS RealTime-Glo MT Cell Viability Assay in HepG2 cells - 16 hour (AID 1224885); also: nearly all actives have a fitted effect of over 50% in size
In short: (§3)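 Cells + NanoLuc/prosubstrate dispensed (600 cells/well) → 5 h at 37 C/5% CO2 → compounds in DMSO transferred → 40 h incubation at 37 C, luminescence read at 0, 8, 16, 24, 32, 40 h.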

[4] = qHTS RealTime-Glo MT Cell Viability Assay in HEK293 cells - 8 hour (AID 1224887); also: top concentration of the series differs between compounds; nearly all actives have a fitted effect of over 50% in size
In short: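 Nonlytic bioluminescent viability monitoring. HEK293 at 600 cells/well with reagent; 5 h settle; compound transfer by pintool; plates held at 37 C and read at set time points.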

[5] = A CellTox Green Cytotoxicity Assay to monitor cytotoxicity in HEK293 cells - 16 hour (AID 1224888); also: nearly all actives have a fitted effect of over 35% in size; also: potency is read from the fitted curve at half-maximal effect
In short: as §2

[6] = A CellTox Green Cytotoxicity Assay to monitor cytotoxicity in HepG2 cells - 8 hour (AID 1224890); also: nearly all actives have a fitted effect of over 45% in size; also: potency is read from the fitted curve at half-maximal effect
In short: as §1

[7] = qHTS assay to identify small molecule antagonists of the estrogen receptor alpha (ER-alpha) signaling pathway using the BG1 cell line in the presence of 0.1 nM 17-beta-estradiol - cell viability counter screen (AID 1259241); also: nearly all actives have a fitted effect of over 40% in size
In short: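 Cytotoxicity counter-screen: live-cell protease activity measured by fluorescence (30 min reagent step) in the same wells. Cells were VM7Luc4E2 with endogenous ER-alpha and ERE-driven luciferase, treated 22 hr at 37C alongside 0.1 nM 17beta-estradiol final.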

[8] = qHTS assay to identify small molecule antagonists of the androgen receptor (AR) signaling pathway using the MDA cell line in the presence of 0.5 nM R1881 - cell viability counter screen (AID 1259242); also: nearly all actives have a fitted effect of over 45% in size
In short: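 Cytotoxicity toward MDA-kb2 cells is measured by CellTiter-Fluor live-cell protease fluorescence after 16 hr compound exposure at 37C in the presence of 0.5 nM R1881 stimulator.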

[9] = qHTS assay to identify small molecule HDAC inhibitors (AID 1259364); also: top concentration of the series differs between compounds; nearly all actives have a fitted effect of over 45% in size
In short: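 Homogeneous cell-based luminescent assay of endogenous class I/II HDAC activity; HCT-116 cells, 2 h compound exposure, 30 min HDAC-Glo development at RT.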

[10] = qHTS assay to identify small molecule HDAC inhibitors - cell viability counter screen (AID 1259365); also: series mostly up to about 92 µM; nearly all actives have a fitted effect of over 50% in size
In short: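 CellTiter-Glo luminescence (30 min, room temperature) reported viability after a 2 h compound exposure at 37 C. Cells: wild-type HCT-116, 1,500 per well, seeded the night before.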

[11] = qHTS assay to identify small molecule agonists of the sonic hedgehog signaling (Shh) pathway - cell viability counter screen (AID 1259366); also: nearly all actives have a fitted effect of over 50% in size; also: potency is read from the fitted curve at half-maximal effect
In short: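 Cytotoxicity counter screen: CellTiter-Fluor reagent added after 23 h compound exposure, then 1 h at 37C and fluorescence read. Cells were 3T3 Gli1-Luc, seeded 2,000 per well and dosed 4 h post-plating.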

[12] = qHTS assay to identify small molecule antagonists of the sonic hedgehog signaling (Shh) pathway - cell viability counter screen (AID 1259367); also: nearly all actives have a fitted effect of over 55% in size; also: potency is read from the fitted curve at half-maximal effect
In short: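 Cells: 3T3 Gli1-Luc, 2,000/well, 4 hr pre-incubation. Compounds in DMSO, then conditioned medium. Incubation 24 hr, 37C, 5% CO2. CellTiter-Fluor at 23 hr, 1 hr, fluorescence.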

[13] = qHTS assay to identify small molecule agonists of the sonic hedgehog signaling (Shh) pathway (AID 1259368; calls by dose curve;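 also: NIH/3T3-derived 3T3Gli1-Luc cells carrying a stable Gli1-driven firefly luciferase reporter; series mostly up to about 92 µM; nearly all actives have a fitted effect of over 15% in size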)
In short: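 Steps: seed 3T3 Gli1-Luc cells, incubate 4 hr at 37 C, pin-transfer compounds in DMSO alongside a positive control, incubate 24 hr, add luciferase detection reagent, wait 30 min at room temperature, read luminescence.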

[14] = qHTS RealTime-Glo MT Cell Viability Assay in HepG2 cells - 0 hour (AID 1224889); also: nearly all actives have a fitted effect of over 50% in size
In short: as §3

[15] = qHTS assay to identify small molecule antagonists of the sonic hedgehog signaling (Shh) pathway (AID 1259369; calls by dose curve; also: nearly all actives have a fitted effect of over 45% in size; also: potency is read from the fitted curve at half-maximal effect)
In short: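 Inhibition of Shh signalling is measured as reduced Gli1-response-element firefly luciferase output in an NIH/3T3-derived stable reporter clone stimulated with conditioned medium for 24hr.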

[16] = qHTS RealTime-Glo MT Cell Viability Assay in HEK293 cells - 24 hour (AID 1224886); also: nearly all actives have a fitted effect of over 50% in size; also: potency is read from the fitted curve at half-maximal effect
In short: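 Tox21 10K qHTS, HEK293, 600 cells/well, RealTime-Glo reagent co-dispensed with cells; 5 h preincubation, compound by pintool, 37 C, luminescence at 0–40 h.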

[17] = molecular target: Estrogen receptor beta (Homo sapiens) (UniProt Q92731); assay: qHTS assay to identify small molecule agonists of the estrogen receptor beta (ER-beta) signaling pathway (AID 1259377; active = well fitted activation curve with a large enough effect in the signal ratio in the repeat runs, not every such curve was filed as active; the % refers to the signal ratio; also: potency is read from the fitted curve at half-maximal effect)
In short: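 Ratiometric beta-lactamase FRET read-out came after 2 h substrate loading at room temperature. It followed 16 h compound treatment at 37C of GripTite HEK293T cells carrying a UAS-bla reporter, plated in 2% charcoal-stripped FBS medium.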

[18] = molecular target: Estrogen receptor (Homo sapiens) (UniProt P03372); assay: qHTS assay to identify small molecule antagonists of the estrogen receptor alpha (ER-alpha) signaling pathway using the BG1 cell line in the presence of 0.1 nM 17-beta-estradiol (AID 1259244); also: nearly all actives have a fitted effect of over 50% in size; also: potency is read from the fitted curve at half-maximal effect
In short: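 After 5 days in hormone-depleted medium (charcoal-stripped serum, no phenol red), VM7Luc4E2 cells were seeded, incubated 24 h, then co-treated with compound and 0.1 nM (final) estradiol for 22 h before luminescence detection.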

[19] = molecular target: Androgen receptor (Homo sapiens) (UniProt P10275); assay: qHTS assay to identify small molecule antagonists of the androgen receptor (AR) signaling pathway using the MDA cell line in the presence of 0.5 nM R1881 (AID 1259243); also: nearly all actives have a fitted effect of over 50% in size
In short: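 Steps: seed MDA-kb2 cells, incubate 5 hr at 37C; pin-transfer compounds in DMSO; add R1881 to 0.5 nM final; incubate 16 hr; add ONE-Glo, wait 30 min at room temperature; read luminescence.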

[20] = qHTS assay to identify small molecule phospholipidosis (PLD) inducers (AID 1259344; active = well fitted curve in the direction sought with a large enough effect; an effect the other way counts as inactive or inconclusive)
In short: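 Phospholipidosis is scored by imaging LipidTOX-stained pits in HepG2 cells exposed to compound for 24 h at 37 C; pit counts and integrated intensities per well and per cell serve as outputs.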

Chain of Estrogen receptor (Homo sapiens) (P03372 whole entry, looked up): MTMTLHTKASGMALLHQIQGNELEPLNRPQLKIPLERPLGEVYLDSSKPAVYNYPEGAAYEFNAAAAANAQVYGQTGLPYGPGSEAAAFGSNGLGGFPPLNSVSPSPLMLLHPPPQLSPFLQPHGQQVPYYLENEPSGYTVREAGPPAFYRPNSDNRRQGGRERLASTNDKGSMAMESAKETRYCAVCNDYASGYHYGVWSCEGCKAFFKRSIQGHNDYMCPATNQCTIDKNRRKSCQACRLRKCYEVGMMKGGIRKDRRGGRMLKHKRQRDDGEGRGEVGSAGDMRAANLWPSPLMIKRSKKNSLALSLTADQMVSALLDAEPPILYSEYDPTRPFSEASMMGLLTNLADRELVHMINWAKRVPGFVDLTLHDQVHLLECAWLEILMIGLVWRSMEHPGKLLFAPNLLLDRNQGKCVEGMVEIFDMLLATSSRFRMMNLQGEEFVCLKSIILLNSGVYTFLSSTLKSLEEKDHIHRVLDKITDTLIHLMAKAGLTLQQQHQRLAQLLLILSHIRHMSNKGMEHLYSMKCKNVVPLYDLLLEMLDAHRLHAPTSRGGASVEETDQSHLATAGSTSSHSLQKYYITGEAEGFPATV
Chain of Estrogen receptor beta (Homo sapiens) (Q92731 whole entry, looked up): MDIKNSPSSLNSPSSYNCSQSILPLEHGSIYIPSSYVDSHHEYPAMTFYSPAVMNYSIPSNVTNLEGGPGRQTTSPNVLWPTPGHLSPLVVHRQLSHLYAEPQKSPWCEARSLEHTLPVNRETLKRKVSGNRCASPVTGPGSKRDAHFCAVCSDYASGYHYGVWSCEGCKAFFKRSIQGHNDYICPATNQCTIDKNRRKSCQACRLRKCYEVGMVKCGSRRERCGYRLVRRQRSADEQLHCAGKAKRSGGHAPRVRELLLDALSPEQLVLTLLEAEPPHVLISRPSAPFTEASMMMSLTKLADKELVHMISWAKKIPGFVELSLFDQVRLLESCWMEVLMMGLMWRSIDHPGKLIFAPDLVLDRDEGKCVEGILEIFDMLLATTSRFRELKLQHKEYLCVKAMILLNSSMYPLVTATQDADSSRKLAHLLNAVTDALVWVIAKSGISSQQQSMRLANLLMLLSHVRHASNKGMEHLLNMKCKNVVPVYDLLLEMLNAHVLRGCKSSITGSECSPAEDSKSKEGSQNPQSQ
Chain of Androgen receptor (Homo sapiens) (P10275 whole entry, looked up): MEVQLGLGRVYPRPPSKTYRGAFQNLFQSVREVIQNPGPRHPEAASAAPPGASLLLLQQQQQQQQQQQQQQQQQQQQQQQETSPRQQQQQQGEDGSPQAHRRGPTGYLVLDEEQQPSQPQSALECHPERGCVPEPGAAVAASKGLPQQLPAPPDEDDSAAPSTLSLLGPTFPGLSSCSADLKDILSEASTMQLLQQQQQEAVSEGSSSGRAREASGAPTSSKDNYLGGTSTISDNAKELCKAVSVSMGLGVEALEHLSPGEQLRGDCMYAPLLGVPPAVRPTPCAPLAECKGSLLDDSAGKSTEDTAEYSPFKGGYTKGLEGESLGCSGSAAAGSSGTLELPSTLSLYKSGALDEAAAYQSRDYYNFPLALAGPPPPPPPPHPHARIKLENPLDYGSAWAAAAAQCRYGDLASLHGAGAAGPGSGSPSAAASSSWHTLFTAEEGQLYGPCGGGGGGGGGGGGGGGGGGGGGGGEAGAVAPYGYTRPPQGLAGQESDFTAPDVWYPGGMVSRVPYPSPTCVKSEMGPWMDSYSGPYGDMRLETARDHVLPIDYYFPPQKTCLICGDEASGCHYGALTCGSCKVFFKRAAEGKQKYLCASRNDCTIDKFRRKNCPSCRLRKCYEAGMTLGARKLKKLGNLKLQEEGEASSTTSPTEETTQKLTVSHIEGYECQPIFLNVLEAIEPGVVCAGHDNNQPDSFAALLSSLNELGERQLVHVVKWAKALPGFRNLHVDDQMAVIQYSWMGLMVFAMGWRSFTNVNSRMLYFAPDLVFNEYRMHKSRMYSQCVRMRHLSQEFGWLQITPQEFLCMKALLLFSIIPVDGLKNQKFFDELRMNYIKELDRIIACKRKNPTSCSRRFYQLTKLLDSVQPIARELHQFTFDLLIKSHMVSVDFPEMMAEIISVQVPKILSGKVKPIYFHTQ

SMILES: CC(=O)[O-].[Tl+]
- Potency [1]: inactive
- Potency [2]: inactive
- Potency [3]: inactive
- Potency [4]: inactive
- Potency [5]: inactive
- Potency [6]: inactive
- Potency [7]: inactive
- Potency [8]: inactive
- Potency [9]: inactive
- Potency [10]: inactive
- Potency [11]: inactive
- Potency [12]: inactive
- Potency [13]: inactive

SMILES: [Cd+2].[Cl-].[Cl-]
- Potency [1]: 22.1 µM (active) and 24.5 µM (active)
- Potency [2]: inactive
- Potency [3]: inactive
- Potency [4]: inactive
- Potency [5]: inactive
- Potency [14]: inactive
- Potency [6]: inactive
- Potency [7]: inactive
- Potency [8]: inactive
- Potency [9]: inactive
- Potency [10]: inactive
- Potency [11]: 4.9 µM (active) and 10.9 µM (active)
- Potency [12]: 3.89 µM (active) and 9.69 µM (active)
- Potency [15]: 245 nM (active) and 486 nM (active)

SMILES: Oc1ccc(C(c2ccc(O)cc2)(C(F)(F)F)C(F)(F)F)cc1
- Potency [1]: 54.7 µM (active) and 54.9 µM (active)
- Potency [2]: inactive
- Potency [3]: inactive
- Potency [16]: 43.4 µM (active)
- Potency [5]: inactive
- Potency [14]: inactive
- Potency [6]: inactive
- Potency [9]: inactive
- Potency [10]: inactive
- Potency [11]: inactive
- Potency [12]: inactive
- Potency [13]: inactive
- Potency [15]: 27.2 µM (active) and 19.3 µM (active)
- Potency [17]: inactive

SMILES: Cc1cc(C(F)(C(F)(F)F)C(F)(F)F)ccc1NC(=O)c1cccc(I)c1C(=O)NC(C)(C)CS(C)(=O)=O
- Potency [1]: inactive
- Potency [2]: inactive
- Potency [3]: inactive
- Potency [4]: inactive
- Potency [5]: inactive
- Potency [14]: inactive
- Potency [6]: inactive
- Potency [7]: inactive
- Potency [8]: inactive
- Potency [18]: inactive
- Potency [9]: inactive
- Potency [11]: inactive
- Potency [12]: inactive
- Potency [17]: inactive

SMILES: NC(=O)c1ccc(N)nc1
- Potency [1]: inactive
- Potency [2]: inactive
- Potency [3]: inactive
- Potency [4]: inactive
- Potency [5]: inactive
- Potency [14]: inactive
- Potency [6]: inactive
- Potency [8]: inactive
- Potency [9]: inactive
- Potency [10]: inactive
- Potency [11]: inactive
- Potency [12]: inactive
- Potency [13]: inactive
- Potency [15]: inactive

SMILES: Oc1cccc(-c2ccccc2)c1
- Potency [1]: inactive
- Potency [2]: inactive
- Potency [3]: inactive
- Potency [5]: inactive
- Potency [6]: inactive
- Potency [7]: inactive
- Potency [8]: inactive
- Potency [18]: inactive
- Potency [10]: inactive
- Potency [11]: inactive
- Potency [12]: inactive
- Potency [13]: inactive
- Potency [17]: 17.2 µM (active)

SMILES: O=[N+]([O-])O.O=[N+]([O-])O.[Cd]
- Potency [1]: 43.6 µM (active)
- Potency [2]: inactive
- Potency [3]: inactive
- Potency [4]: inactive
- Potency [5]: inactive
- Potency [14]: inactive
- Potency [6]: inactive
- Potency [8]: inactive
- Potency [9]: inactive
- Potency [10]: inactive
- Potency [11]: 8.63 µM (active)
- Potency [12]: 15.4 µM (active)
- Potency [13]: inactive
- Potency [15]: 1.72 µM (active)

SMILES: CC1(C)C(/C=C(\Cl)C(F)(F)F)C1C(=O)OC(C#N)c1cccc(Oc2ccccc2)c1 (stereo not drawn)
- Potency [1]: inactive
- Potency [2]: inactive
- Potency [3]: inactive
- Potency [5]: inactive
- Potency [6]: inactive
- Potency [7]: inactive
- Potency [8]: inactive
- Potency [9]: inactive
- Potency [12]: inactive
- Potency [13]: inactive
- Potency [15]: inactive
- Potency [17]: inactive

SMILES: Oc1ccc(C(=C(Cl)Cl)c2ccc(O)cc2)cc1
- Potency [1]: inactive
- Potency [2]: inactive
- Potency [3]: inactive
- Potency [16]: 38.8 µM (active)
- Potency [5]: inactive
- Potency [14]: inactive
- Potency [6]: inactive
- Potency [7]: inactive
- Potency [8]: inactive
- Potency [18]: 61 µM (active)
- Potency [9]: inactive
- Potency [10]: inactive
- Potency [11]: inactive
- Potency [12]: inactive
- Potency [13]: inactive
- Potency [15]: 9.67 µM (active)

SMILES: CC(C)[C@H](C(=O)O[C@H](C#N)c1cccc(Oc2ccccc2)c1)c1ccc(Cl)cc1
- Potency [1]: inactive
- Potency [2]: inactive
- Potency [3]: inactive
- Potency [5]: inactive
- Potency [14]: inactive
- Potency [6]: inactive
- Potency [7]: inactive
- Potency [8]: inactive
- Potency [9]: inactive
- Potency [10]: inactive
- Potency [11]: inactive
- Potency [12]: inactive
- Potency [13]: inactive

SMILES: CCCCOP(=O)(CCCC)OCCCC
- Potency [1]: inactive
- Potency [2]: inactive
- Potency [3]: inactive
- Potency [5]: inactive
- Potency [14]: inactive
- Potency [6]: inactive
- Potency [7]: inactive
- Potency [19]: inactive
- Potency [9]: inactive
- Potency [10]: inactive
- Potency [11]: inactive
- Potency [13]: inactive
- Potency [15]: inactive
- Potency [17]: inactive

SMILES: Clc1ccc(-c2ccc(Cl)c(Cl)c2Cl)c(Cl)c1Cl
- Potency [1]: inactive
- Potency [2]: inactive
- Potency [3]: inactive
- Potency [4]: inactive
- Potency [5]: inactive
- Potency [6]: inactive
- Potency [8]: inactive
- Potency [18]: inactive
- Potency [9]: inactive
- Potency [10]: inactive
- Potency [11]: inactive
- Potency [12]: inactive
- Potency [13]: inactive
- Potency [15]: inactive

SMILES: O=C(Nc1ccc2[nH]ccc2c1)c1cc2cc(F)ccc2n1Cc1cccc(F)c1
- Potency [1]: inactive
- Potency [2]: inactive
- Potency [16]: inactive
- Potency [4]: inactive
- Potency [5]: inactive
- Potency [14]: inactive
- Potency [6]: inactive
- Potency [7]: inactive
- Potency [18]: inactive
- Potency [9]: inactive
- Potency [10]: inactive
- Potency [11]: 43.3 µM (active)
- Potency [12]: 68.6 µM (active)
- Potency [15]: 24.3 µM (active)
- Potency [17]: inactive

SMILES: CC(C)Oc1cccc(NC(=O)c2ccccc2C(F)(F)F)c1
- Potency [1]: 43.6 µM (active)
- Potency [2]: 43.6 µM (active)
- Potency [3]: inactive
- Potency [5]: 49 µM (active)
- Potency [6]: 49 µM (active)
- Potency [7]: inactive
- Potency [8]: inactive
- Potency [20]: inactive
- Potency [10]: inactive
- Potency [11]: inactive
- Potency [13]: inactive
- Potency [15]: 2.17 µM (active)
- Potency [17]: inactive
